# Biological target: Ribosomal protein S6 kinase alpha-1 (Homo sapiens) (UniProt Q15418)
# Settings: at 10 µM
# Sequence of Ribosomal protein S6 kinase alpha-1 (Homo sapiens) (Q15418 whole entry): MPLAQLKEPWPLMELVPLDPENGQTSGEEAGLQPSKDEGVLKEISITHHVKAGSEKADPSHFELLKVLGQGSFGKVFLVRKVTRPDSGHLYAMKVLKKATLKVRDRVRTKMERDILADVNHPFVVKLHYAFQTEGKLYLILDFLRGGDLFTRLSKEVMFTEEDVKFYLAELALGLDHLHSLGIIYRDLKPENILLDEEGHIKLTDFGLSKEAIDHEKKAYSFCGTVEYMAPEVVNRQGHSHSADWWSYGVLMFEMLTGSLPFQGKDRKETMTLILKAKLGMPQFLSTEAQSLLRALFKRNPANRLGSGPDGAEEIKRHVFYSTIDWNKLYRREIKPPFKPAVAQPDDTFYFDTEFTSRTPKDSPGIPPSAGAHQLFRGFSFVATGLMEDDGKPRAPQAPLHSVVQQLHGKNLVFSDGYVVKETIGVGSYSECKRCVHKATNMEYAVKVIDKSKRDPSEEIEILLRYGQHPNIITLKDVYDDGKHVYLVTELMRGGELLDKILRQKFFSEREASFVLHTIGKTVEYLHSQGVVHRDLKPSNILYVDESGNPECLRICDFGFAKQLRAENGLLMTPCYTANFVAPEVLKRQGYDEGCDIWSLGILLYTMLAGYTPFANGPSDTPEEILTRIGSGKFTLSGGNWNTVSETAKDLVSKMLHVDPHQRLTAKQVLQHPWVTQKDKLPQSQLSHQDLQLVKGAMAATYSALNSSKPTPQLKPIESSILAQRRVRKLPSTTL
row,SMILES,residual activity
1,c1ccc(-c2n[nH]c3c2oc2ccccc23)cc1,58%
2,NC(=O)c1ccc2[nH]c(-c3ccc(Oc4ccc(Cl)cc4)cc3)nc2c1,67%
3,N#CC(C#N)=C(N)/C(C#N)=C/c1ccc(O)cc1,78%
4,Cc1cc(Nc2nc(-c3ccccc3)nc3ccccc23)n[nH]1,15%
5,Cc1cc2ncc(-c3ccccc3)nc2cc1C,86%
6,Cc1nc2cc3nc(-c4cccs4)cnc3cc2n1C,89%
7,CO[C@H]1[C@@H](OC)C[C@H](C)[C@@H](OC)C2=CC(=O)C=C(NC(=O)/C(C)=C/C=C/[C@H](OC)[C@@H](OC(N)=O)/C(C)=C/[C@@H]1C)C2=O,84%
8,CN(C)CCCn1cc(C2=C(c3c[nH]c4ccccc34)C(=O)NC2=O)c2ccccc21,2%
9,Oc1ccc(-c2nc(-c3ccc(F)cc3)c(-c3ccncc3)[nH]2)cc1,83%
10,COc1cc2ncnc(N3CCN(C(=O)Nc4ccc(Oc5ccccc5)cc4)CC3)c2cc1OC,118%
11,O=C1NC(=O)/C(=C\c2ccc3nccnc3c2)S1,83%
12,Oc1ccc(Nc2nc(-c3ccc(Cl)cc3)cs2)cc1,103%

# Biological target: Ribosomal protein S6 kinase alpha-3 (Homo sapiens) (UniProt P51812)
# Sequence (P51812 whole entry): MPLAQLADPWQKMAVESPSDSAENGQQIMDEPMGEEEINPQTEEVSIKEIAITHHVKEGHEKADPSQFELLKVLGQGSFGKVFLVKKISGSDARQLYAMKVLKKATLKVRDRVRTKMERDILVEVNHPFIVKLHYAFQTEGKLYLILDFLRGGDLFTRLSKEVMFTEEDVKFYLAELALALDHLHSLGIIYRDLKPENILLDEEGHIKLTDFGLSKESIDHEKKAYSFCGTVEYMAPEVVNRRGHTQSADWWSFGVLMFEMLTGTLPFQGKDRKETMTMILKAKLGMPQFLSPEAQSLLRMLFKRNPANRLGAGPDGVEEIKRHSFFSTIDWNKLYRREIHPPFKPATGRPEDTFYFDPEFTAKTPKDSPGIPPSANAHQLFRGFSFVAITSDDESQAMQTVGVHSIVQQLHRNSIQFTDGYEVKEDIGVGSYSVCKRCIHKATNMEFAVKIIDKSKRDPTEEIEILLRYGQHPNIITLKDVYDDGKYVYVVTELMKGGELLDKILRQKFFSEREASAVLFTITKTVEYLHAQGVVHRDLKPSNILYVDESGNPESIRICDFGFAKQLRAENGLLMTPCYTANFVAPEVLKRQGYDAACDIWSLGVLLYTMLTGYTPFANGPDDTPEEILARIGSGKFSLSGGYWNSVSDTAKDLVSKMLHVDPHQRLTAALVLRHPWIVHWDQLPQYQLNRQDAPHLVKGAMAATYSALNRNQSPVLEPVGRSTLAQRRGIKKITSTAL
# Settings: at 1 µM
row,SMILES,residual activity
1,Nc1cccc(-c2cc3c(Oc4cccc(O)c4)ncnc3[nH]2)c1,68%
2,Cc1cccc(-c2[nH]c(C(C)(C)C)nc2-c2ccc3c(c2)OCO3)n1,67%
3,COc1cc2ncnc(Nc3ccc(NC(=O)c4ccccc4)cc3)c2cc1OC,67%
4,Cn1nc2c3c(cccc31)C(=O)c1ccccc1-2,58%
5,N#Cc1cnc2cnc(NCc3cccnc3)cc2c1Nc1ccc(F)c(Cl)c1,0%
6,c1ccc2c(-c3ccncc3)c[nH]c2c1,72%
7,O=C(Nc1cccc(Nc2nccc(Nc3cccc(C(F)(F)F)c3)n2)c1)C1CC1,45%
8,CC(C)n1cnc2c(NCc3ccccc3)nc(NCCCO)nc21,101%
9,COc1cc2ncnc(Nc3ccc(Oc4ccccc4)cc3)c2cc1OC,104%
10,O=C(O)c1ccc2c3c1cccc3c(=O)n1c3ccccc3nc21,51%
11,Cn1cnc2cc3c(Nc4cccc(Br)c4)ncnc3cc21,108%
12,O=C1Nc2ccc(Br)cc2/C1=C\c1cc2c([nH]1)CCCC2,45%
13,c1ccc(-c2n[nH]cc2-c2ccnc3ccccc23)nc1,60%
14,CC(=O)c1ccc(N2CCOCC2)cc1O,64%
15,N#CCCc1ccc2c(c1)-c1[nH]c3ccc([N+](=O)[O-])cc3c1CC(=O)N2,9%
16,Cc1cncc2cccc(S(=O)(=O)N3CCCN(C(=O)CN)C[C@H]3C)c12,60%
17,Cc1ccc(S(=O)(=O)/C=C/C#N)cc1,116%

row,SMILES,residual activity
1,O=C1NC(=O)c2cc(Nc3ccc(F)cc3)c(Nc3ccc(F)cc3)cc21,123%
2,CCN(CC)C(=O)c1ccc(Nc2nc(OCC3CCCCC3)c3nc[nH]c3n2)cc1,30%
3,Cn1cc(/C=C2\C(=O)Nc3ccc(S(N)(=O)=O)cc32)c2ccccc21,9%
4,O=C1Nc2ccccc2/C1=C1/Nc2ccccc2/C1=N\OCCC(O)CO (stereo not given),15%
5,c1ccc(-c2n[nH]c3c2oc2ccccc23)cc1,66%
6,NC(=O)c1ccc2[nH]c(-c3ccc(Oc4ccc(Cl)cc4)cc3)nc2c1,30%
7,N#CC(C#N)=C(N)/C(C#N)=C/c1ccc(O)cc1,49%
8,Cc1cc(Nc2nc(-c3ccccc3)nc3ccccc23)n[nH]1,58%
9,Cc1cc2ncc(-c3ccccc3)nc2cc1C,50%
10,Cc1nc2cc3nc(-c4cccs4)cnc3cc2n1C,102%
11,CO[C@H]1[C@@H](OC)C[C@H](C)[C@@H](OC)C2=CC(=O)C=C(NC(=O)/C(C)=C/C=C/[C@H](OC)[C@@H](OC(N)=O)/C(C)=C/[C@@H]1C)C2=O,50%
12,Oc1ccc(-c2nc(-c3ccc(F)cc3)c(-c3ccncc3)[nH]2)cc1,55%
13,COc1cc2ncc(-c3ccccc3)nc2cc1OC,54%
14,COc1cc2ncnc(N3CCN(C(=O)Nc4ccc(Oc5ccccc5)cc4)CC3)c2cc1OC,56%
15,O=C1NC(=O)/C(=C\c2ccc3nccnc3c2)S1,61%
16,Oc1ccc(Nc2nc(-c3ccc(Cl)cc3)cs2)cc1,75%

# From ChEMBL document CHEMBL2218924, “A broad activity screen in support of a chemogenomic map for kinase signalling research and drug discovery” (Biochem J, 2013)
